{"source": "PubChem BioAssay AID588342", "about": "(National Center for Advancing Translational Sciences (NCATS), 2011)", "note": "Among all 360,000 compounds or so, about 25,000 (6.9%) were called active. Another 9% or so got no clear call; they are omitted. This is one part of a sample in which actives are shown more often than they occur. A number with no mark means an inactive call. Calls come from the whole dose curve; as a rule, active = well fitted inhibition curve with a large enough effect; inconclusive = small, poorly fitted or top-dose-only effect; inactive = flat fitted curve, though single readings scatter.", "data": [{"target": "Luciferin 4-monooxygenase (Photinus pyralis) (UniProt P08659)", "sequence (P08659 whole entry, looked up)": "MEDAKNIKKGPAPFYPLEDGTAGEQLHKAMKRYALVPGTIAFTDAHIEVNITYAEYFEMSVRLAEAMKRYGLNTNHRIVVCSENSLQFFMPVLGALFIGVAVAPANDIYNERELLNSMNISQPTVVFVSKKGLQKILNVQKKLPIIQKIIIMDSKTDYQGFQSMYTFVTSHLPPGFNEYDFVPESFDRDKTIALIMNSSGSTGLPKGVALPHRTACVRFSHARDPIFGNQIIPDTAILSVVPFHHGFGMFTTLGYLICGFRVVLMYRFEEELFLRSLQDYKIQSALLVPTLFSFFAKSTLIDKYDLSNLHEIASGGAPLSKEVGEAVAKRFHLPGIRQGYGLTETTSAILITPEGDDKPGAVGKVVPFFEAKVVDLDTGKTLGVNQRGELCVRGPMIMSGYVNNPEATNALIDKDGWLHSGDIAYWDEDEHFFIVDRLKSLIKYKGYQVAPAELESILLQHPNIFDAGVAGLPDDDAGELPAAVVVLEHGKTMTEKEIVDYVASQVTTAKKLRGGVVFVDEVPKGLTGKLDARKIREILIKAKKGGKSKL", "test": "qHTS profiling assay for firefly luciferase inhibitor/activator using purifed enzyme and Km concentrations of substrates (counterscreen for miR-21 project); note: nearly all actives have a fitted effect of over 55% in size;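 for activity change, negative = inhibition: plate controls were vehicle for no effect and reference inhibitor for full effect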", "settings": "purified FLuc, luminescence inhibition; series mostly up to 57.5 µM; activity change, negative = inhibition: at the top concentration", "from_the_text": "MLPCN Grant: 1 R21 NS059478-01 (miR-21 grant) Assay Provider: NCGC NCGC Assay Overview: Firefly (Photinus pyralis) luciferase is one of the most commonly used transcriptional reporters for a number of reasons. It is considered one of the more dynamically responsive reporters -that is, responsive to changes in reporter transcription - as it requires no post-translational modifications and is enzymatically active directly after protein synthesis (Wood, 1998). Additionally, the half-life of the luciferase protein is short relative to other reporter-gene products (Wood, 1995). Whereas reporters with long half-lives potentially allow for increased signal due to accumulation of reporter-gene product, once accumulated in the cell, dynamic changes in reporter-gene expression may be difficult to detect(Fan and Wood, 2007; Almond et al., 2004). It has been shown that wild-type P. pyralis luciferase has a half-life of approximately […] hours in mammalian cells (Thompson et al., 1991). Firefly luciferase reporter-gene assays are also generally considered one of the most sensitive assay types (Wood, 1995; Wood, 1998). Although light produced in a bioluminescence reaction is of lower intensity than that produced during fluorescence emission, this is offset by little to no background light inherent to luminescent assays. Thus the luciferase reporter can be expressed at much lower levels than fluorescent proteins while still providing robust signal. # However, it was initially observed, in 1991, by Thompson et al., that compounds that resemble the substrates of firefly luciferase (FLuc) can act as competitive inhibitors of the enzyme, and that these compounds, upon interaction with luciferase in the cell, can actually stabilize the protein and increase its half-life. Accumulated intracellular FLuc protein can be measured as an increase in luminescence signal, upon addition of detection reagents (which contain high concentrations of FLuc substrates) commonly used in high-throughput screening. In cell-based reporter gene assays that use FLuc as the reporter gene to quantitate the potential influence of a given compound against the target biology, this apparent increase in luminescence can mistakenly be interpreted as identification of a compound that is active against the target of interest. This is the case for the miR-21 FLuc reporter gene assay used to identify inhibitors of the miR-21 pathway (PubChem AID 2289) - compounds of interest will inhibit miR-21 biogenesis/expression or activity, and are identified by causing an increase in luminescence, due to increased FLuc translation. However, FLuc inhibitory compounds that stabilize the FLuc protein will give an identical read-out, making it difficult to distinguish compounds that are active against the target from those active against FLuc. Previous profiling work to determine the prevalence of compounds that affect FLuc enzymatic activity (PubChem AID 411) identified that ~3% of the MLSMR library (then at ~72K) inhibited FLuc. […] Since the MLSMR had grown to ~350K compounds, and since it was expected that a significant percentage of compounds found active in the miR-21 FLuc assay would be FLuc inhibitors, the library was screened for activity against FLuc using a biochemical assay of purified FLuc and KM concentrations of FLuc substrates (D-luciferin and ATP).\nNCGC Assay Protocol Summary: Reagents: 50mM Tris acetate, pH 7.5; 10mM Mg acetate; 10uM D-luciferin (Sigma #L9504); 10uM ATP; 0.01% Tween-20; 0.05% BSA; 10nM P. pyralis luciferase (Sigma #L9506) Control compounds used were two known firefly luciferase inhibitors (compounds (2) and (5) in Auld et al., 2010), and DMSO. […]", "units": {"activity change, negative = inhibition": "%"}, "values": [{"smiles": "Cc1ccc(S(=O)(=O)NCCC(=O)NCc2ccc(Cl)cc2)cc1C", "activity change, negative = inhibition": 1.46}, {"smiles": "N#Cc1ccc(C2N=C(c3ccccc3)NO2)cc1", "note": "(stereo unspecified)", "Potency": "10.7 µM (active)"}, {"smiles": "Cc1cc(-c2ccc(C)c(S(=O)(=O)N3c4ccccc4CC3C)c2)on1", "note": "(stereo unspecified)", "activity change, negative = inhibition": 3.15}, {"smiles": "Cc1ccc(S(=O)(=O)CCC(=O)OCC(=O)N(C)C2CCS(=O)(=O)C2)cc1", "note": "(stereo unspecified)", "activity change, negative = inhibition": 0.78}, {"smiles": "CCC(Oc1ccccc1C)C(=O)Nc1ccc(S(=O)(=O)Nc2cc(C)on2)cc1", "note": "(stereo unspecified)", "activity change, negative = inhibition": 1.08}, {"smiles": "COc1cccc(C(=O)Nc2nc3ccc(S(C)(=O)=O)cc3s2)c1", "Potency": "6.01 µM (active)"}, {"smiles": "CCCSc1nc2sc3c(c2c(=O)n1-c1cccc(Br)c1)CC(C)(C)OC3", "activity change, negative = inhibition": 0.901}, {"smiles": "CCOC(=O)C1CCN(C(=O)c2cccc(S(=O)(=O)N(CC)c3ccccc3)c2)CC1", "activity change, negative = inhibition": 1.65}, {"smiles": "CCCn1ccc2c(OCC(=O)NCc3ccc(F)cc3)cccc2c1=O", "activity change, negative = inhibition": 5.31}, {"smiles": "O=C(Nc1ccccc1Cl)O/N=C(/c1ccccc1)c1ccccn1", "activity change, negative = inhibition": -8.09}, {"smiles": "O=C(NCc1ccccc1)c1onc(CSc2nc3ccccc3[nH]2)c1C(=O)NCc1ccccc1", "activity change, negative = inhibition": 2.2}, {"smiles": "CCOc1ccc(CCNC(=O)COC(=O)c2ccc(F)c(S(=O)(=O)N3CCOCC3)c2)cc1OCC", "activity change, negative = inhibition": 0.0182}, {"smiles": "CCOC(=O)C1CCCN(C(=O)c2ccc(C)c(S(=O)(=O)N3CCCCC3)c2)C1", "note": "(stereo unspecified)", "activity change, negative = inhibition": -3.18}, {"smiles": "CCCCCCSc1nsc(N)n1", "Potency": "26.9 µM (active)"}, {"smiles": "Cc1ccc(C(=O)c2c(NC(=O)c3ccncc3)sc3c2CCCC3)cc1", "activity change, negative = inhibition": 3.4}, {"smiles": "COc1cccc(N2CCN(C(=O)CCCCCn3c(=O)[nH]c4ccccc4c3=O)CC2)c1", "activity change, negative = inhibition": 5.13}, {"smiles": "COc1ccc(Nc2ncc(C(=O)Nc3cc(C)ccc3OC)c3ccccc23)cc1", "activity change, negative = inhibition": 7.13}, {"smiles": "CC(=O)c1ccc(N2CCN(CC(O)c3ccccc3)CC2)cc1", "note": "(stereo unspecified)", "activity change, negative = inhibition": 4.54}, {"smiles": "COCCNC(=O)CSc1c(C)cnc2c1c(=O)n(C)c(=O)n2C", "activity change, negative = inhibition": -1.51}, {"smiles": "O=c1[nH]c(CCl)nc2cc(-c3ccc(Cl)cc3)sc12", "Potency": "0.107 µM (active)"}, {"smiles": "COc1cccc(N2CC(NC(=O)c3ccc4ccccc4c3)CC2=O)c1", "note": "(stereo unspecified)", "activity change, negative = inhibition": -1.3}, {"smiles": "Cc1nn(C)c2c1c(C(F)(F)F)cc(=O)n2C(C)C(=O)NCc1ccc(Cl)cc1", "note": "(stereo unspecified)", "activity change, negative = inhibition": -6.42}, {"smiles": "Cc1nc(SCC(=O)NC2CCCCC2C)c(C#N)c(C)c1C", "note": "(stereo unspecified)", "activity change, negative = inhibition": -0.552}, {"smiles": "O=C(NCc1ccc2c(c1)OCO2)c1ccc(Cl)s1", "activity change, negative = inhibition": -19.5}, {"smiles": "COc1ccc(C2=CC(c3ccccc3Cl)n3nc(-c4ccc(Cl)cc4)nc3N2)cc1", "note": "(stereo unspecified)", "activity change, negative = inhibition": -4.89}, {"smiles": "COc1cccc(NC(=O)CSc2nccn(-c3ccc4c(c3)OCCO4)c2=O)c1", "activity change, negative = inhibition": 1.19}, {"smiles": "C=CCn1c(C)cc(C(=O)CN2C(=O)c3ccccc3C2=O)c1C", "Potency": "1.51 µM (active)"}, {"smiles": "CN(C(=O)C1CCOC1)c1nnc(-c2cccnc2)s1", "note": "(stereo unspecified)", "activity change, negative = inhibition": 3.31}, {"smiles": "COc1ccc(CCNC2=C(Cl)C(=O)N(Cc3ccccc3)C2=O)cc1OC", "activity change, negative = inhibition": 4.85}, {"smiles": "O=S(=O)(NCc1ccccc1Cl)c1cnc[nH]1", "activity change, negative = inhibition": -0.378}, {"smiles": "Cc1cc(C)cc(OCC(=O)Nc2nc(-c3ccc(F)cc3)ns2)c1", "activity change, negative = inhibition": -13.9}, {"smiles": "Cc1nc(-c2ccc(Cl)cc2)sc1C1(C)CC(c2ccccc2F)=NO1", "note": "(stereo unspecified)", "Potency": "19 µM (active)"}, {"smiles": "COc1ccccc1OCCCn1c(-c2ccc(Cl)cc2)nc2ccccc2c1=O", "activity change, negative = inhibition": 1.48}, {"smiles": "COc1ccc(-c2cc(=O)oc3cc(OCC(=O)N(C)C4CCS(=O)(=O)C4)ccc23)cc1", "note": "(stereo unspecified)", "activity change, negative = inhibition": -5.21}, {"smiles": "Cc1ccccc1Nc1nnc(SCC(=O)c2cc3ccccc3o2)s1", "activity change, negative = inhibition": -1.37}, {"smiles": "O=C(Nc1cccc([N+](=O)[O-])c1)Nn1cnnc1", "activity change, negative = inhibition": 2.4}, {"smiles": "COc1ccc(S(=O)(=O)N2CCN(C(C)C(=O)Nc3ccc(C(C)C)cc3)CC2)cc1", "note": "(stereo unspecified)", "activity change, negative = inhibition": -15.9}, {"smiles": "COc1cccc(NCCC(=O)c2cccc([N+](=O)[O-])c2)c1", "Potency": "15.1 µM (active)"}, {"smiles": "CCOc1ccc(C(=O)c2cn(Cc3ccccc3OC)c3ccc(F)cc3c2=O)cc1", "activity change, negative = inhibition": 0.01}, {"smiles": "Cc1ccccc1-n1c(SCC(=O)NCc2cccs2)nnc1-c1ccncc1", "activity change, negative = inhibition": -0.77}, {"smiles": "Cc1c(C(=O)N2CCCC2)oc2c1-c1nn(CC(=O)NCc3ccc(OC(C)C)cc3)cc1CC2", "activity change, negative = inhibition": -13.6}, {"smiles": "CCCSc1ncc(Cl)c(C(=O)Nc2c(C(=O)Nc3ccccc3)oc3ccccc23)n1", "activity change, negative = inhibition": -1.02}, {"smiles": "COc1cccc(C(=O)NC2(C(F)(F)F)C(=O)Nc3c2c(=O)[nH]c(=O)n3-c2ccc(C)cc2)c1", "note": "(stereo unspecified)", "activity change, negative = inhibition": -3.45}, {"smiles": "CC(=O)NCc1ccc(-c2csc(NC(=O)CCCc3nc4ccccc4c(=O)[nH]3)n2)cc1", "activity change, negative = inhibition": -4.62}, {"smiles": "CC(=O)Nc1cccc(NC(=O)CSc2nccn2Cc2ccc3c(c2)OCO3)c1", "activity change, negative = inhibition": -7.66}, {"smiles": "Cc1nn(-c2ccc([N+](=O)[O-])cc2)c(N)c1-c1ccccc1", "Potency": "7.57 µM (active)"}, {"smiles": "Cc1ccc(CN2CCCOCCS2(=O)=O)cc1", "activity change, negative = inhibition": -0.0995}, {"smiles": "O=C(c1cccc(Br)c1)N1CCN(Cc2cc(=O)n3nc(-c4ccccc4)sc3n2)CC1", "activity change, negative = inhibition": -2.55}, {"smiles": "O=C1CC(c2ccccc2)=NN1c1ccc([N+](=O)[O-])cc1", "Potency": "13.5 µM (active)"}, {"smiles": "CCn1c(SCC(=O)N/N=C/c2ccccc2OCC(=O)O)nnc1-c1ccc(C(C)(C)C)cc1", "Potency": "26.9 µM (active)"}, {"smiles": "Cc1cccc(N2CCN(S(=O)(=O)c3ccc4[nH]c5c(c4c3)CCCCC5)CC2)c1C", "activity change, negative = inhibition": -0.0208}, {"smiles": "COc1cccc(NC(=O)C2CCN(c3cc(C)nc4c(-c5ccc(Cl)cc5)c(C)nn34)CC2)c1", "activity change, negative = inhibition": -6.24}, {"smiles": "Cc1cccc(NC(=O)c2ccc(F)c(S(=O)(=O)N(C)C3CCCCC3)c2)c1", "activity change, negative = inhibition": -7.46}, {"smiles": "CC1=C(C(=O)Nc2ccccc2)C(c2ccc(C)cc2)n2nc(SCc3ccccc3C)nc2N1", "note": "(stereo unspecified)", "activity change, negative = inhibition": -0.97}, {"smiles": "CCCCN(CC)CCNC(=O)CCNC(=O)Cn1ccc2ccccc2c1=O", "activity change, negative = inhibition": -0.654}, {"smiles": "Cc1ccc(S(=O)(=O)Nc2nc3ccccc3nc2N2CCc3ccccc3C2)cc1", "activity change, negative = inhibition": -14.3}]}]}
